Source: PubChem BioAssay (several laboratories)
A selection: hits, their analogues and other compounds. The true share with any hit is near 2.2%.
Granule exo inh = blocks lytic granule exocytosis; inhibition, % at 10 µM; TALL-104 LAMP-1 surface exposure, flow cytometry; cells stimulated with thapsigargin and PMA; 360,000 tested, 0.66% active;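 active = inhibition above about 55%, limit read from the data; inconclusive = no clear call, values can overlap the other calls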
GASC-1 inh = inhibitors of human GASC-1 (JMJD2C) demethylase; inhibition, % at 2.35 µM; Q9H3R0; AID 2099; GST-JMJD2C(1-420) H3K9me3 demethylation, DELFIA europium; 330,000 tested, 0.069% active;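 active = more than half of a compound's replicate wells show inhibition beyond 50%, single wells judged on their own value; inconclusive = some, but no more than half, of replicates pass 50% inhibition; inactive = no replicate passes 50% inhibition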;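 also: signal counts dimethyl H3K9 product captured on neutravidin plate; 0% = median of DMSO wells and 100% = 0.3 times that DMSO median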
HTR2A ag = agonists of mouse serotonin 5-HT2A receptor (HTR2A) | CHO-K1 mHTR2A beta-arrestin complementation, luminescence; percent of 30 µM serotonin response | activation, % at 7.6 µM | 360,000 tested, 0.66% active;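 active = activation above a run cutoff, the mean activation of all tested compounds plus 3 SD, cut at about 14% in these data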;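 also: 0% = plate median of compound wells and 100% = 30 µM serotonin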
VLA-4 inh = inhibition in a human VLA-4 binding assay; P13612; VLA-4 expressing cells, ligand binding flow cytometry; inhibition, % (about 7 µM as worked out from the volumes in the protocol); 330,000 tested, 0.2% active; AID 2557; in the data active = inhibition above about 50%
Target sequence (P13612 whole entry, looked up): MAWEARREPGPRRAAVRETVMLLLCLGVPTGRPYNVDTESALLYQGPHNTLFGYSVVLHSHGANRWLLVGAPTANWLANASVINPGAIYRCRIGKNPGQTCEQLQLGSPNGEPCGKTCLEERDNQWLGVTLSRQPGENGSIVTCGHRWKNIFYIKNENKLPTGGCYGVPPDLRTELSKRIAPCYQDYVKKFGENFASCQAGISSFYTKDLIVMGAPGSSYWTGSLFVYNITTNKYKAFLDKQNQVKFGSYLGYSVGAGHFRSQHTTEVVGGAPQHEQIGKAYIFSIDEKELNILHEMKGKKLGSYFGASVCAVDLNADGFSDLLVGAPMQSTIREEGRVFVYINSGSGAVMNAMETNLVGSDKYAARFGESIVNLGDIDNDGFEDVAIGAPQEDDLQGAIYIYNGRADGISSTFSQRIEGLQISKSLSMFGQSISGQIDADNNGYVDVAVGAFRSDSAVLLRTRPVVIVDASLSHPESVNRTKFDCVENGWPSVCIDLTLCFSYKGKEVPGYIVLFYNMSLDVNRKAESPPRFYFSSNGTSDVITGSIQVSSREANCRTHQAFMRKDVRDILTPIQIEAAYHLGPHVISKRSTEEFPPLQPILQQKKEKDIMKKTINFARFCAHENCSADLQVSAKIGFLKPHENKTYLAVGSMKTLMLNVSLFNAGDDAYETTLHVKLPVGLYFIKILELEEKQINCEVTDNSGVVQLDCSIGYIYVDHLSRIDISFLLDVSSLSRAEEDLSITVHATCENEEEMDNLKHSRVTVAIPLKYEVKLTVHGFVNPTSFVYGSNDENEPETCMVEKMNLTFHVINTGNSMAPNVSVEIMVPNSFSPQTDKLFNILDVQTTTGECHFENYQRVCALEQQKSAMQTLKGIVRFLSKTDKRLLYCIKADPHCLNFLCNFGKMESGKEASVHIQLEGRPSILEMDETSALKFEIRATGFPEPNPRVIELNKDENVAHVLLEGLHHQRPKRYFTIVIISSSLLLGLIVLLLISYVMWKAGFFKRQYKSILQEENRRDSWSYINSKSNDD
MEX-5 binding = C. elegans MEX-5 TCR-2 RNA binding activity; MEX-5/FITC-TCR2 RNA binding, fluorescence polarization; stronger effect = lower value; 300,000 tested, 0.38% active; Q9XUB2; AID 1832; activity score (negative = inhibition of binding), % at 10 µM;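 active = inhibition past about -25% in most replicates, and total fluorescence under double the plate's negative control median, limit read from the data; inconclusive = replicates evenly split on the limit, or fluorescence at least double controls; inactive = too little inhibition in most replicates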;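 also: 0% = DMSO and -100% = 5 µM competing unlabeled TCR2 RNA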
V-ATPase pHluor = alters yeast V-ATPase proton transport | AID 504577 | S. cerevisiae, pHLuorin cytosolic pH fluorescence | response, % at 10 µM | 350,000 tested, 0.37% active; in the data active = response mostly above about 7.3%, no sharp cut-off; inactive = mostly below about 5.4%; also: actives read high
Starred values were filed as active, the others as inactive.

Results for c1ccc2[nH]c3cc4ncnc4cc3nc2c1 ?
Granule exo inh: -1; GASC-1 inh: 6; HTR2A ag: 3; VLA-4 inh: -11; MEX-5 binding: -81*; V-ATPase pHluor: 0

How did CC1=C(C)/C(=N\OS(=O)(=O)c2ccccc2)C=CC1=O do in these assays?
Granule exo inh: 97*; GASC-1 inh: 5; HTR2A ag: 3; VLA-4 inh: 18; MEX-5 binding: 1; V-ATPase pHluor: 16

How did CS(=O)(=O)Nc1nnc(SCC(=O)N(c2ccccc2)c2ccccc2)s1 do in these assays?
Granule exo inh: 5; GASC-1 inh: -2; HTR2A ag: 3; VLA-4 inh: -25; MEX-5 binding: 2; V-ATPase pHluor: -2

Results for NC(=O)COc1ccc(=O)n(-c2ccccc2)n1 ?
Granule exo inh: -15; GASC-1 inh: 0; HTR2A ag: 6; VLA-4 inh: 4; MEX-5 binding: 1; V-ATPase pHluor: -1

Results for CCCCNC1c2ccccc2C(=O)N1Cc1ccccc1 (centres undefined) ?
Granule exo inh: 3; GASC-1 inh: -2; HTR2A ag: 2; VLA-4 inh: 7; MEX-5 binding: -1; V-ATPase pHluor: 17*

How did Cc1cccc2sc(NNC(=O)c3cc(=O)c4ccccc4o3)nc12 do in these assays?
Granule exo inh: 1; GASC-1 inh: 35; HTR2A ag: 2; VLA-4 inh: -110; MEX-5 binding: -79*; V-ATPase pHluor: -3

What do the screens show for `O=C1c2ccccc2-c2onc3ccc(NCc4ccco4)c1c23`?
Granule exo inh: 56*; GASC-1 inh: 5; HTR2A ag: -4; VLA-4 inh: -356; MEX-5 binding: -77*; V-ATPase pHluor: 2

What do the screens show for `Cc1cc(C)n(C(C)CC(=O)N2CCc3ccccc32)n1` (centres undefined)?
Granule exo inh: -3; GASC-1 inh: -3; HTR2A ag: -6; VLA-4 inh: 4; MEX-5 binding: 2; V-ATPase pHluor: -3

How did CN1CCN(C(=O)C2=C[C@H](c3coc4ccccc4c3=O)C[C@H](OCCCCO)O2)CC1 do in these assays?
Granule exo inh: -1; GASC-1 inh: 3; HTR2A ag: 1; VLA-4 inh: -7; MEX-5 binding: 0; V-ATPase pHluor: 4

What do the screens show for `C=CCC1C=C(C)CC(CC=C)N1` (centres undefined)?
Granule exo inh: 5; GASC-1 inh: 20; HTR2A ag: -1; VLA-4 inh: -1; MEX-5 binding: 0; V-ATPase pHluor: 0

Results for CNc1ccc(Br)cc(C(=O)/C=C/c2ccc(Cl)cc2Cl)c1=O ?
Granule exo inh: 100*; GASC-1 inh: 6; HTR2A ag: -3; VLA-4 inh: inactive; MEX-5 binding: -1; V-ATPase pHluor: -2

What do the screens show for `Cc1oc(=O)c(NC(=O)c2ccccc2)cc1C(=O)c1ccccc1`?
Granule exo inh: 75*; GASC-1 inh: 10; HTR2A ag: -2; VLA-4 inh: 41; MEX-5 binding: 0; V-ATPase pHluor: 5

What do the screens show for `CN1Cc2sc(NC(=S)NC(=O)c3ccccc3)c(C#N)c2CC1(C)C`?
GASC-1 inh: 2; VLA-4 inh: -158; MEX-5 binding: 0; V-ATPase pHluor: 29*

How did O=C(O)C1Nc2c(Cl)cc(Cl)cc2C2C=CCC12 (centres undefined) do in these assays?
Granule exo inh: -4; GASC-1 inh: 7; HTR2A ag: -1; VLA-4 inh: -12; MEX-5 binding: -73*; V-ATPase pHluor: 1

How did Cc1nn(-c2ccccc2)c(N2CCCC2)c1/C=N/NC(=O)c1cc(-c2cccnc2)nc2ccccc12 do in these assays?
Granule exo inh: -5; GASC-1 inh: -10; HTR2A ag: -3; VLA-4 inh: 16; MEX-5 binding: -28*; V-ATPase pHluor: -4

What do the screens show for `CCOC(=O)C1CCN(C(=O)CCn2c(=O)oc3ccccc32)CC1`?
Granule exo inh: -1; HTR2A ag: 1; V-ATPase pHluor: 2

How did Cc1ccc(S(=O)(=O)N2CCCCC2)cc1NC(=O)COC(=O)c1ccc2c(c1)OCO2 do in these assays?
Granule exo inh: 0; GASC-1 inh: 0; HTR2A ag: 0; VLA-4 inh: 4; MEX-5 binding: -1; V-ATPase pHluor: 18*

How did O=C(CS)Nc1ccc2ccccc2c1 do in these assays?
Granule exo inh: 67*; GASC-1 inh: -17; HTR2A ag: 11; VLA-4 inh: 5; MEX-5 binding: -1; V-ATPase pHluor: 4

What do the screens show for `Cc1cc(O)c(NC(=O)c2ccc(Br)o2)cc1C`?
Granule exo inh: -1; GASC-1 inh: 7; HTR2A ag: -3; VLA-4 inh: 2; MEX-5 binding: -1; V-ATPase pHluor: 14*

What do the screens show for `Cc1cc(C)nc(/N=c2/ssnc2Cl)c1`?
Granule exo inh: 82*; GASC-1 inh: 3; HTR2A ag: -5; VLA-4 inh: 28; MEX-5 binding: 0; V-ATPase pHluor: 1

What do the screens show for `Cc1[nH]nc(NNC(=O)c2ccccc2)c1[N+](=O)[O-]`?
Granule exo inh: -1; GASC-1 inh: -3; HTR2A ag: 2; VLA-4 inh: 23; MEX-5 binding: -83*; V-ATPase pHluor: -2

What do the screens show for `CN1C(=O)/C(=C/c2cn(CC(=O)N3CCCCC3)c3ccccc23)c2ccccc21`?
GASC-1 inh: 4; VLA-4 inh: 6; MEX-5 binding: -27*

What do the screens show for `CC1=C(n2nnc([N+](=O)[O-])n2)C(c2cccnc2)C(C#N)=C(N)O1` (centres undefined)?
Granule exo inh: 2; GASC-1 inh: 16; HTR2A ag: 3; VLA-4 inh: 20; MEX-5 binding: -5; V-ATPase pHluor: 4

How did Oc1ccc(N=Nc2n[nH]c(-c3ccc(Br)cc3)n2)cc1 do in these assays?
Granule exo inh: -5; GASC-1 inh: 0; HTR2A ag: 3; VLA-4 inh: 17; MEX-5 binding: -4; V-ATPase pHluor: -4

Results for Nc1c(-c2ccccc2)nc2ncccn12 ?
Granule exo inh: 0; HTR2A ag: -2

How did COc1ccc([C@H]2C[C@H](n3cc(C4CC4)nn3)[C@@H](O)CN2CC2CCCCC2)cc1 do in these assays?
Granule exo inh: 2; HTR2A ag: -5; V-ATPase pHluor: -2

What do the screens show for `CN(C)CCCNC(=O)C[C@H]1C[C@H](C(=O)N2CCCCC2)[C@@]2(CCc3ccccc3)c3[nH]c4ccc(Cl)cc4c3CCN2C1=O`?
Granule exo inh: 9; HTR2A ag: -2; V-ATPase pHluor: -1

Results for Cc1ccc(C)c(NC(=O)CN(C)C(=O)c2cc(-c3cccs3)nn2-c2ccccc2)c1 ?
Granule exo inh: 4; GASC-1 inh: -1; HTR2A ag: -4; VLA-4 inh: -11; MEX-5 binding: 1; V-ATPase pHluor: -1
